From PubChem BioAssay come the findings set out here.

Test [1] can be described thus: rapamycin-like changes in RPL19A-GFP expression – cell-based, S. cerevisiae, multiplex flow cytometry, primary screen (AID 1862; in the data active = percent of DMSO control GFP below about 86%;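 also: lower values mimic rapamycin by blocking the RPL19A rise seen in DMSO cells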). The conditions noted are these: S. cerevisiae RPL19A-GFP strain, flow cytometry fluorescence, 3 h; at 10 µM; stronger effect = lower value.
A short description of test [2]: TOR pathway GLN3 branch reporter MEP2-GFP changes – S. cerevisiae, multiplex flow cytometry, primary screen (AID 1867;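 active = GFP response, as percent of the DMSO control, above the screen-wide mean plus 3 SD, about 139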;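 also: median GFP channel fluorescence of barcode-gated MEP2-GFP cells measured by flow cytometry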). The conditions noted are these: S. cerevisiae MEP2-GFP strain, 3 h, at 10 µM, stronger effect = higher value, 100% means same as DMSO wells.
Test [3] in a line: TOR pathway RTG branch CIT2 reporter changes – S. cerevisiae, GFP fusion, multiplex flow cytometry, primary screen (AID 1870;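 active = percent response above a set limit, the screen-wide mean plus 3 SD, cut at about 130% in these data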;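 also: barcoded CIT2-GFP strain pooled with four other GFP strains with rapamycin as positive control; median GFP fluorescence per well over plate mean of DMSO wells so 100% = DMSO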). The conditions noted are these: S. cerevisiae CIT2-GFP expression, 3 h, at 10 µM, stronger effect = higher value. Background: Flow cytometry measures light scatter and fluorescence of single cells or particles in a stream.
Test [4] is described as follows: TOR pathway LAP4-GFP level changes – S. cerevisiae, multiplex flow cytometry, primary screen (AID 1873;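 active = GFP signal, as percent of the solvent control, above the screen mean plus 3 SD, about 149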). Conditions: S. cerevisiae LAP4-GFP expression, 3 h, at 10 µM, stronger effect = higher value.
Test [5] is described as follows: hit retest on RPL19A-GFP reporter strain – cell-based, S. cerevisiae, flow cytometry, cherry picks, mother/daughter gates, confirmation (AID 2270;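 active = GFP response below 50% of the DMSO control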). The conditions noted are these: 3 h, at 10 µM, stronger effect = lower value, 100 = same GFP as DMSO wells.
Test [6] can be described thus: yeast TOR pathway reporter LAP4-GFP change – cell-based, cherry picks, flow cytometry, mother/daughter gates, confirmation (AID 2271;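 active = GFP response above 150% of the DMSO control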;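 also: ratio of sample to DMSO plate mean so 100% equals DMSO level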). Conditions: S. cerevisiae LAP4-GFP strain, 3 h, at 10 µM, stronger effect = higher value, 100 means same as DMSO control.
Test [7] is described as follows: TOR pathway reporter MEP2-GFP, retest of hits – S. cerevisiae, flow cytometry GFP, cherry picks, confirmation (AID 2272;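 active = GFP response above 150% of the DMSO control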;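 also: ratio of well signal to plate DMSO mean so 100% equals DMSO level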). Conditions: S. cerevisiae MEP2-GFP strain, 3 h, at 10 µM, stronger effect = higher value.
Test [8] in a line: TOR pathway CIT2 reporter hit retest – S. cerevisiae, GFP fusion, cherry picks, mother/daughter gates, confirmation (AID 2274;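 active = GFP response above 150% of the DMSO level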). Conditions: S. cerevisiae CIT2-GFP strain, flow cytometry, 3 h, at 10 µM, stronger effect = higher value.
A short description of test [9]: reduced mouse 2C T cell binding to pMHC/ICAM-1 vesicles – MLPCN validation set, flow cytometry, LFA-1/ICAM-1 modulator project, pilot screen (AID 2523;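 active = response below a set limit, under 55% cells CD8-positive and vesicle-bound, and CD8 cells' 90th-percentile brightness under 279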;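 as to vesicle binding response: mean PE anti-B7-1 fluorescence of CD8+ cells relative to row control; 100% = QL9-loaded vesicles with DMSO vehicle in the same plate row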). Conditions: 2C mouse CD8+ T cells, at 7 µM, stronger effect = lower value; double positive events: measured here: CD8+/vesicle+ event percentage.
The target in test [10] is Integrin beta-1 (Homo sapiens) + Integrin alpha-4 (Homo sapiens) (UniProt P13612+P05556). The test can be described thus: alpha4beta1 integrin LIBS antibody binding reduction – U937 cells, HUTS-21 mAb, flow cytometry, validation set, VLA-4 allosteric modulator project, pilot screen (AID 2674;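 active = inhibition above 50%, about 3 SD of the validation set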;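 also: antibody binding induced by the VLA-4 ligand LDV present at three times its Kd; 0% = LDV ligand with antibody and no compound and 100% = antibody without LDV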). Conditions: HUTS-21 LIBS mAb binding, at 6.7 µM, stronger effect = higher value, binding induced by LDV ligand.

Test [11] is described as follows: calorie-restriction mimetic ROS inhibitors, yeast – validation compound set, pilot screen (AID 2706;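 active = superoxide response below 65% of plate, a cut near 3 SD across the whole screen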;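 also: yeast exposed to compound for one week at 30 degrees C before staining; 100% = mean of all compound wells on the same plate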). The conditions noted are these: S. cerevisiae aging, superoxide DHE fluorescence; at 10 µM, stronger effect = lower value.
Test [12] deals with Beta-adrenergic receptor kinase 1 (Homo sapiens) (UniProt P25098). The test can be described thus: GRK2 binders displacing RNA aptamer, biochemical, validation, human GRK2, bead flow cytometry (AID 488806;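 active = aptamer binding inhibition above 30%, about 3 SD of noise from non-fluorescent compounds; inactive = inhibition at or below 30%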). The conditions noted are these: bead-bound GRK2, FAM-aptamer displacement, at 10 µM, stronger effect = higher value.
In test [13] the target is Beta-2 adrenergic receptor (Homo sapiens) (UniProt P07550). In words: agonist-induced loss of surface beta2AR – cell-based, FAP fluorogen, flow cytometry, validation set, pilot screen (AID 504459;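 active = percent response above 42, roughly 3 SD of non-fluorescent test compounds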;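 also: agonist-driven loss of surface beta2AR via internalization measured by FAP dye flow cytometry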). The conditions noted are these: Am2.2-beta2AR cells, at 10 µM, stronger effect = higher value.
The target of test [14] is AP-2 complex subunit beta (Homo sapiens) (UniProt P63010). In words: beta-arrestin/AP2 interaction blockers – biochemical, validation set, GST-AP2 beads, flow cytometry, pilot screen (AID 504541;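 active = inhibition above 54%, about 3 SD of non-fluorescent compounds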;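 also: AP2 carries R879A mutation and is captured from E. coli lysate; bead-bound FITC arrestin peptide fluorescence measuring arrestin peptide binding to AP2; 0% = DMSO wells and 100% = excess unlabeled arrestin peptide control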). Conditions: FITC arrestin peptide, at 10 µM, stronger effect = higher value, AP2 beta2 appendage fragment, R879A mutant.
Test [15] in a line: cytosolic pH regulators acting via V-ATPase – S. cerevisiae, pHLuorin, HTS validation (AID 504600; in the data active = response above about 15%;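 also: plate controls were DMSO for no effect and reference compound for full effect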). Conditions: V-ATPase proton transport, at 10 µM, stronger effect = higher value.
The subject of test [16] is anti-desmoglein-3 scFv antibody binding to human DSG3. The test can be described thus: blockers of pathogenic pemphigus antibody–desmoglein-3 binding – biochemical, validation compound set, bead-based, flow cytometry, pilot screen (AID 588368).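 Also: signal is the median channel fluorescence of bead-bound GFP antibody.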 Conditions: Protein G beads, DSG3-Fc, scFv-GFP binding, at 10 µM, stronger effect = lower value.
Test [17] can be described thus: Nile Red efflux blockade in pump-expressing yeast – validation compound set, multiplex, phenotypic, pilot screen (AID 588506;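 active = efflux inhibition above 0.42, the validation set average plus 4 SD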;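 also: Nile Red retained in cells so higher fluorescence means more efflux inhibition; 0 = negative control wells and 1 = enniatin B 25 µM full block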). Conditions: S. cerevisiae pump-expressing triplex, Nile Red efflux flow cytometry; at 10 µM; stronger effect = higher value; the pumps come from Candida albicans.
Test [18] addresses ATP-binding cassette sub-family B member 6 (Homo sapiens) (UniProt Q9NP58). The test can be described thus: blockers of ABCB6-driven porphyrin uptake – K562-ABCB6 cells, flow cytometry, validation set, pilot screen (AID 588550;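 active = inhibition above the screen-wide mean plus 3 SD, about 51%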;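 also: 0% = DMSO wells and 100% = benzethonium chloride 70 µM positive control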). Conditions: K562-ABCB6 porphyrin accumulation, 1 h, at 10 µM, stronger effect = higher value.
Test [19] is described as follows: AML differentiation inducers, ER-HoxA9 marrow cells – cell-based, GFP/MAC1 double positive, flow cytometry, validation set, primary screen (AID 588685;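 active = differentiation response of at least 50%, scaled between solvent and reference control, from cells with both markers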;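 also: compound exposure lasts four days before antibody staining and flow analysis; 0% = DMSO wells and 100% = 5 µM fulvestrant positive control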). The conditions noted are these: stronger effect = higher value, normalized: vehicle 0, fulvestrant 100.
Test [20] is described as follows: yeast AGP1-GFP level changes, GLN3 branch – cell-based, multiplex flow cytometry, S. cerevisiae, primary screen (AID 1887;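 active = GFP signal above the screen-wide mean plus 3 SD, that is over about 124.5% of the solvent control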;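 also: AGP1-GFP fusion strain of S. cerevisiae within a five-strain barcoded multiplex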). The conditions noted are these: 3 h, at 10 µM, stronger effect = higher value.
The mark [21] stands for this setting: measured here: daughter cell gate.
Setting [22] is: measured here: mother cell gate.

What is called inhibition is the change of the read-out against control, counted positive when it falls.

Structures are written as SMILES. Results filed as inconclusive are left out. Active and inactive are the calls of the source.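 The calls were made as follows, unless noted: active = binding below the plate cutoff, the plate median minus 3 SD, with a reading above zero; inconclusive = below the plate cutoff but reading exactly zero; inactive = the rest.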

Chain of AP-2 complex subunit beta (Homo sapiens) (P63010 whole entry, looked up, the tested form may be a part, one chain of several): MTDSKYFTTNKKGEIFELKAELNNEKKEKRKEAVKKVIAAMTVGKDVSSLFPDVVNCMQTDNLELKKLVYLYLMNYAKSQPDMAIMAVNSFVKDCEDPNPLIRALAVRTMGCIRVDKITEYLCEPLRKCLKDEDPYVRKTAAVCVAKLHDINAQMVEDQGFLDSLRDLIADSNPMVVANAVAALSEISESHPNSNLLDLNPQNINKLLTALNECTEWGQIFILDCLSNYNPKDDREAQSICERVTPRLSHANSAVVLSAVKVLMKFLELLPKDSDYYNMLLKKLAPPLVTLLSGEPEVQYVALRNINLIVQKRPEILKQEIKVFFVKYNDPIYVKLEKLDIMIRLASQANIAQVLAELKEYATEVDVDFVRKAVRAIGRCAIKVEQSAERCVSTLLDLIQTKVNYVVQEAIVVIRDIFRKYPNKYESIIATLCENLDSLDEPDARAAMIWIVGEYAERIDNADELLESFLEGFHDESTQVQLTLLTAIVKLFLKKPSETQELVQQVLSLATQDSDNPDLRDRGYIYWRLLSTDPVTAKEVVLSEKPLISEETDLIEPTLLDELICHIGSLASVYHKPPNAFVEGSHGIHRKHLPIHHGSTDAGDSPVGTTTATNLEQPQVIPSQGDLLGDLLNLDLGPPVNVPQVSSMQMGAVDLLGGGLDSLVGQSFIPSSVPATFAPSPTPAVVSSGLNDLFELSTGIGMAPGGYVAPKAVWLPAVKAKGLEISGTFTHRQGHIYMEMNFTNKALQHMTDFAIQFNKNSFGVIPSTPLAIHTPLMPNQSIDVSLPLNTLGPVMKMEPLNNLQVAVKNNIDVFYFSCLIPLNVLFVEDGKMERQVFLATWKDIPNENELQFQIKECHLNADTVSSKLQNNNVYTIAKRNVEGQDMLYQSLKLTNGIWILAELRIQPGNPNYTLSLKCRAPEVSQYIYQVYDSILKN
Chain of Integrin beta-1 (Homo sapiens) + Integrin alpha-4 (Homo sapiens) (P05556 whole entry, looked up): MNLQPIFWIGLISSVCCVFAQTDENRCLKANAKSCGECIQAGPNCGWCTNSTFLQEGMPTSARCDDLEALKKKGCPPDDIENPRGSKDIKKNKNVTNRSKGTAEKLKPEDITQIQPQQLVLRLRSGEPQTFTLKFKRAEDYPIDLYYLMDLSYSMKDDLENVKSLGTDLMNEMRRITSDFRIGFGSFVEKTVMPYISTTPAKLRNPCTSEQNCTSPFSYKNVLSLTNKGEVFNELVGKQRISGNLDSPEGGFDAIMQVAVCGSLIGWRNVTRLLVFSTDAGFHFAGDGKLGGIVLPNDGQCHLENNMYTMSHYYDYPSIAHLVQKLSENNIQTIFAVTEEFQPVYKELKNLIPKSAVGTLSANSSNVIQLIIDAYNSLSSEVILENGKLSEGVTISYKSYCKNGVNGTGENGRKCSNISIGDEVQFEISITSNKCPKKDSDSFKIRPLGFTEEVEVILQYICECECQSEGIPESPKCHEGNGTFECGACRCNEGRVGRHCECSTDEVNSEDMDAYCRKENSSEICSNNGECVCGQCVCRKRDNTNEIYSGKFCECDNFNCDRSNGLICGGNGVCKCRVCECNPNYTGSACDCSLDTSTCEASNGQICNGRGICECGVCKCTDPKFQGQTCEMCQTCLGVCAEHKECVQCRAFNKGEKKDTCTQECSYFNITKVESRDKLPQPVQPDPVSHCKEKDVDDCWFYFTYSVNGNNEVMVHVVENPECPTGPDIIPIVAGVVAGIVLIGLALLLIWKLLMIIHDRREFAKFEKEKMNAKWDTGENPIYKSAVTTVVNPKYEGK
Chain of Integrin beta-1 (Homo sapiens) + Integrin alpha-4 (Homo sapiens) (P13612 whole entry, looked up): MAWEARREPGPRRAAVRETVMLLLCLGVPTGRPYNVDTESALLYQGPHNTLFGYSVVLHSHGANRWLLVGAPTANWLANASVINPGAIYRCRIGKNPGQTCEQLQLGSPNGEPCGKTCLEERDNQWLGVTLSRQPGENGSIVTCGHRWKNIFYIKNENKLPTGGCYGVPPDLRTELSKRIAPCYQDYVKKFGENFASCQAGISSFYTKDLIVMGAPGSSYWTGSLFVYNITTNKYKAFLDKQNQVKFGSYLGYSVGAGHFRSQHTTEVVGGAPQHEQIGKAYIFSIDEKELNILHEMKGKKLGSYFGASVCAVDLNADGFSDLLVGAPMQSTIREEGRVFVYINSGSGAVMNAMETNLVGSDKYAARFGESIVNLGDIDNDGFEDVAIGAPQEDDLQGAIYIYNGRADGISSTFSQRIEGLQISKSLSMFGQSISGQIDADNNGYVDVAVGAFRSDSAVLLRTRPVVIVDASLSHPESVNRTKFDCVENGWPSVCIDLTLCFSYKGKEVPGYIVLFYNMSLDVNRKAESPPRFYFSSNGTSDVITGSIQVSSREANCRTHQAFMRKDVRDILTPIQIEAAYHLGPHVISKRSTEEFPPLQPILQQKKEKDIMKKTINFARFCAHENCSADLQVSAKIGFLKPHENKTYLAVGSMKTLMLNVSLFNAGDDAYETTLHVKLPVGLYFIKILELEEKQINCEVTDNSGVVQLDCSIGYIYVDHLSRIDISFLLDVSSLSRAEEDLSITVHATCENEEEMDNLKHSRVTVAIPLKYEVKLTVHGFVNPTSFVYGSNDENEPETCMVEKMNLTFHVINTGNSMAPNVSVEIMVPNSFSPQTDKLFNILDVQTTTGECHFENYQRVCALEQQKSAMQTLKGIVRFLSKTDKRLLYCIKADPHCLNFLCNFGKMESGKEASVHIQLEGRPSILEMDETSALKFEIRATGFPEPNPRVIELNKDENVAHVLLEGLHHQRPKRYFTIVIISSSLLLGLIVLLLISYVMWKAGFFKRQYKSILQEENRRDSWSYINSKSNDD
Chain of ATP-binding cassette sub-family B member 6 (Homo sapiens) (Q9NP58 whole entry, looked up): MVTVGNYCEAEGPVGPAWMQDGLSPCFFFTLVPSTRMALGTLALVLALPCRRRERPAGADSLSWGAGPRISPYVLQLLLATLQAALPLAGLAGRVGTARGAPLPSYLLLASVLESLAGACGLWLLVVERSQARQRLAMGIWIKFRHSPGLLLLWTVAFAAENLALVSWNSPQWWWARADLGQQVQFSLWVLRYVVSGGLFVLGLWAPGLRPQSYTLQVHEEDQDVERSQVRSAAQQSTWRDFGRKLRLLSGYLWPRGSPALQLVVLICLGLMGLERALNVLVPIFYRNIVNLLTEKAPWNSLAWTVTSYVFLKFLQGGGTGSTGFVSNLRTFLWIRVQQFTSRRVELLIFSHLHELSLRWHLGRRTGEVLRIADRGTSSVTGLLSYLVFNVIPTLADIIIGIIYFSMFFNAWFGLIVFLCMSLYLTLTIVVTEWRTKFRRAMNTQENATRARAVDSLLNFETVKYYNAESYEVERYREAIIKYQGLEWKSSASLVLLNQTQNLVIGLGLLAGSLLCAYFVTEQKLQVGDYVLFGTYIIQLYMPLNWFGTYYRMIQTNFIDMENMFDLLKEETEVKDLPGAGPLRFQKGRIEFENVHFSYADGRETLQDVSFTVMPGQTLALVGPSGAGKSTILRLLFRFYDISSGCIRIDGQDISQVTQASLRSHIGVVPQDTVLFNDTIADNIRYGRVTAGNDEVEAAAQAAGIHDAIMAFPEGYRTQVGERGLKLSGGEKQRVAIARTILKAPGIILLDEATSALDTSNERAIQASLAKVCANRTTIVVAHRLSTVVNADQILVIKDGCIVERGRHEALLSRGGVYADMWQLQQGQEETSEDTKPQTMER
Chain of Beta-adrenergic receptor kinase 1 (Homo sapiens) (P25098 whole entry, looked up): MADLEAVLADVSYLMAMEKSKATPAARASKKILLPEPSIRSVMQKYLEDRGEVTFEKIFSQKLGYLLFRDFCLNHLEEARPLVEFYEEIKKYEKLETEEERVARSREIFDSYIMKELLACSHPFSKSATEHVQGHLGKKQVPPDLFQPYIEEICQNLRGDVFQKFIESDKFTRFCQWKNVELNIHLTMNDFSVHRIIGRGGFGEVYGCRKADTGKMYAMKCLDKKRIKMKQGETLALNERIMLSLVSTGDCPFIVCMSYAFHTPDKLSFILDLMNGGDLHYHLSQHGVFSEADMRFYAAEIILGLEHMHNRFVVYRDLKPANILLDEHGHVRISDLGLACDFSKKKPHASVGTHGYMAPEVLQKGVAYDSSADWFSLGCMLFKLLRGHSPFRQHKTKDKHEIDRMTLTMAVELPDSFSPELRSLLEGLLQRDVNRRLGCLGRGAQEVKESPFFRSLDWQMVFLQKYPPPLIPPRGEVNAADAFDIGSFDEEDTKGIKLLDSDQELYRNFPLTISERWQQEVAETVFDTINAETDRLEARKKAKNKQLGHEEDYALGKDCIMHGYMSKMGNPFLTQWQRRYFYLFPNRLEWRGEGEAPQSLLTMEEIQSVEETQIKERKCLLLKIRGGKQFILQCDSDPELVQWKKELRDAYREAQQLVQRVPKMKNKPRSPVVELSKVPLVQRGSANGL
Chain of Beta-2 adrenergic receptor (Homo sapiens) (P07550 whole entry, looked up): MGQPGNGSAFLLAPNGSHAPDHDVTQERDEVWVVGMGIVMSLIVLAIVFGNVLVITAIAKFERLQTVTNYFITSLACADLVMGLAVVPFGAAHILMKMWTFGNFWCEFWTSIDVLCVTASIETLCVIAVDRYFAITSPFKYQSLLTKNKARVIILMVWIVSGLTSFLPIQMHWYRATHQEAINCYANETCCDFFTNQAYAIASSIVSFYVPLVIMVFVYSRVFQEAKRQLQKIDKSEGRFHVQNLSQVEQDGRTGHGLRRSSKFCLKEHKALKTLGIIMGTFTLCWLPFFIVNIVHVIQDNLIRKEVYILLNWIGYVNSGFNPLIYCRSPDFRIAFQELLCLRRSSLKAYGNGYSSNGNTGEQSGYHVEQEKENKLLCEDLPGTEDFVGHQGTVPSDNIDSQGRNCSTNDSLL

As for `O=c1[nH]c(=O)n([C@H]2C[C@H](O)[C@@H](CO)O2)cc1F`, the percent of DMSO control GFP in test [1] was 91.1% (inactive). Also, the GFP response vs DMSO in test [2] was 142% (active); in test [4], 93.5% (inactive); in test [5], 98.6% (inactive); in [5] (setting [21]) it was 97.8%; in [5] (setting [22]) it was 99.2%; in test [7], 101% (inactive). For the same compound, the percent response of DMSO control in test [3] was 101% (inactive). The GFP response relative to DMSO in [6] is 97.3% (inactive); in [6] (measured here: daughter cell gate response), 96.6%; in test [6] (measured here: mother cell gate response), 97.2%. The GFP response, % of DMSO was 93.4% (inactive) in [8], 93.7% in [8] (setting [21]) and 93.7% in test [8] (setting [22]). This compound also showed a double positive events in test [9] of 72.9%. Also, the vesicle binding response in [9] was 155% (inactive). Moreover, the inhibition in test [10] is 4.52% (inactive); in test [14], 1.52% (inactive); in [18], 11% (inactive). In addition, the superoxide response (% of plate) in test [11] was 94.8% (inactive). In [12], the aptamer binding inhibition was 9% (inactive). Besides, the response is -2.6% (inactive) in test [13] and -0.54% (inactive) in test [15]. In addition, the binding (% of control) in test [16] is 98% (inactive). Moreover, in test [17], the efflux inhibition (fraction of control) was -0.38 (inactive). For the same compound, the differentiation response in test [19] was -5.73% (inactive).
Turning to `Cc1cc(C(C)(C)C)c(O)c(C)c1CC1=NCCN1`, the percent of DMSO control GFP in [1] was 103% (inactive). In addition, the figures for the GFP response vs DMSO in test [2] and in [4] were 116% (inactive) and 94.1% (inactive), respectively. Further, the percent response of DMSO control in test [3] is 114% (inactive). In [9], this compound returned a double positive events of 62.9%. Further, in test [9], the vesicle binding response was 297% (inactive). For the same compound, the inhibition in test [10] is -29.4% (inactive); in [14] it was -0.66% (inactive); in test [18], 12% (inactive). Further, in test [11], the superoxide response (% of plate) was 93.7% (inactive). Moreover, the aptamer binding inhibition in [12] is 1% (inactive). Further, the response was 8.56% (inactive) in [13] and 0.6% (inactive) in test [15]. Also, the binding (% of control) in [16] is 106% (inactive). In addition, the efflux inhibition (fraction of control) in [17] is 0.34 (inactive). For the same compound, the differentiation response in [19] is 7.37% (inactive).
For `OC[C@@H](O)[C@@H](O[C@H]1O[C@H](CO)[C@@H](O)[C@H](O)[C@H]1O)[C@H](O)[C@@H](O)CO`, the percent of DMSO control GFP in test [1] is 102% (inactive). Further, the GFP response vs DMSO in test [2] was 103% (inactive); in test [4], 92% (inactive). Also, in test [3], the percent response of DMSO control was 88.4% (inactive). Further, the GFP response, % of DMSO in test [20] is 95% (inactive). The same compound came in with a double positive events in test [9] of 65%. Also, in [9], the vesicle binding response was 208% (inactive). Besides, the aptamer binding inhibition in test [12] was 0% (inactive). Further, the response is -1.29% (inactive) in test [13] and -1.56% (inactive) in test [15]. Besides, the results for the inhibition in test [14] and in [18] were 13.8% (inactive) and -1% (inactive), respectively. Moreover, the binding (% of control) in [16] was 102% (inactive). The efflux inhibition (fraction of control) in test [17] is 0.8 (active). Also, the differentiation response in [19] was 20.8% (inactive).
Consider `COc1cc(C2C(C(=O)c3ccc(C)o3)=C(O)C(=O)N2Cc2cccnc2)ccc1O` (stereo not drawn), for which, in [1], the percent of DMSO control GFP was 102% (inactive). For the same compound, the GFP response vs DMSO was 119% (inactive) in test [2] and 81.4% (inactive) in [4]. Also, in test [3], the percent response of DMSO control is 106% (inactive). Moreover, the double positive events in [9] came to 68.3%. In addition, the vesicle binding response in test [9] is 171% (inactive). Also, the inhibition in test [10] was 2.58% (inactive); in test [14], -5.82% (inactive); in [18], 9% (inactive). Further, the superoxide response (% of plate) in test [11] was 110% (inactive). For the same compound, the aptamer binding inhibition in [12] is 2% (inactive). Moreover, the response is -8.26% (inactive) in test [13] and 4.05% (inactive) in [15]. Besides, the binding (% of control) in [16] was 99.4% (inactive). Further, the efflux inhibition (fraction of control) in test [17] is 0.34 (inactive). Further, in test [19], the differentiation response is -0.82% (inactive).
